The list is not random: actives were taken first. Their share in the collection is about 9.3%.
SMN2 splice enh: SMN2 splice variant enhancement; HEK293 SMN2-luciferase splicing reporter, luminescence, 30-36 h; Potency, µM (series often up to 46.1 µM), for inactives: at the highest dose activity change, positive = activation, usual class: activators; actives 2.8% (n = 210,000); note: % of control where 0% means no effect; nearly all actives have a fitted effect of over 55% in size
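HEK293 cells carry an SMN2 minigene-luciferase reporter in which exon 7 inclusion puts luciferase in frame. Cells were seeded at 2000 cells/well, attached for 10-12 hours, then exposed to compounds for 30-36 hours at 37C before ONE-Glo luminescence.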
ELG1 genotoxic: genotoxicity induction in ELG1-luciferase HEK293T cells | Potency, µM (doses to about 46 µM), for the others: at the highest dose activity change, positive = activation, usual class: activators | HEK293T ELG1-luciferase reporter, luminescence, 16 h | actives 1.3% (n = 330,000); note: % of control where 0% means no effect; nearly all actives have a fitted effect of over 60% in size
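Reporter readout depends on ELG1 protein level, which increases with genetic stress. After 16 hr compound exposure at 37 °C, luciferase activity was quantified using ONE-Glo.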
FLuc modulator: counter-screen for miR-21 project: firefly luciferase inhibitors or activators | P08659 | purified FLuc, Km substrates, luminescence inhibition | Potency, µM (series often up to 57.5 µM), for the others: at the top dose activity change, negative = inhibition, hits mostly inhibitors | actives 6.9% (n = 360,000) | AID 588342;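 note: plate controls were vehicle for no effect and reference inhibitor for full effect; nearly all actives have a fitted effect of over 55% in size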
Target sequence (P08659 whole entry, looked up): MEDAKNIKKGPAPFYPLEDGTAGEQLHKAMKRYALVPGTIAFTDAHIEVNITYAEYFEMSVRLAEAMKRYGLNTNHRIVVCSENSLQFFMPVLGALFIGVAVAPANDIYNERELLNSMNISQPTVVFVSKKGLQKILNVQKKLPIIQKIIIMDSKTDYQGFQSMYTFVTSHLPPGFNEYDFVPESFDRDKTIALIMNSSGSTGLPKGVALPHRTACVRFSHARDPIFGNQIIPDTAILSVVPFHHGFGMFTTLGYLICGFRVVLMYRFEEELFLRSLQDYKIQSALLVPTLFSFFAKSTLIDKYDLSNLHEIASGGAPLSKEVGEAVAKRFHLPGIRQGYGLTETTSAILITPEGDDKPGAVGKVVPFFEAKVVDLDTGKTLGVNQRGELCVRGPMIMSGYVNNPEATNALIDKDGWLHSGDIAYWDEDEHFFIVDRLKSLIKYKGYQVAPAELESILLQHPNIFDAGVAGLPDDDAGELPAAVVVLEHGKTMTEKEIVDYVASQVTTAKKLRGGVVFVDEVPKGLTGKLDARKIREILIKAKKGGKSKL
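Biochemical qHTS of compounds, final roughly 60 µM downward over six points, against 10 nM purified firefly luciferase using Km concentrations of substrates (10 uM D-luciferin, 10 uM ATP) in Tris acetate pH 7.5 buffer; luminescence output.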
NPC1 promoter act: activators of NPC1 promoter; Huh7 NPC1 promoter luciferase reporter, 24 h; Potency, µM (top dose mostly 9.22 µM), inactives show at the highest dose activation, usual class: activators; AID 485313; actives 2.4% (n = 320,000); note: % of control where 0% means no effect; nearly all actives have a fitted effect of over 60% in size
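NPC1 promoter–luciferase Huh7 cells; 24 h compound; luminescence.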
Rab9 prom act: activates the Rab9 promoter | Huh7 Rab9 promoter-luciferase reporter, luminescence, 24 h | Potency, µM (series often up to 9.22 µM), without a hit: at the highest dose activation, negative = inhibition, hits mostly activators | actives 2.8% (n = 320,000); note: % of control where 0% means no effect; nearly all actives have a fitted effect of over 60% in size
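Using Huh7 cells stably transfected with Rab9 promoter–luciferase, compounds were incubated 24 h at 37 °C, 5% CO2; luciferase luminescence was read 10 min after reagent addition.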
ELG1 repair inh: inhibitors of ELG1-dependent DNA repair in HEK293T cells | HEK293T ELG1-luciferase reporter, luminescence, 16 h; DNA damage induced by 5-fluorouridine | actives 2.3% (n = 330,000) | Potency, µM (titrated, usually from 46.1 µM), for inactives: at the highest dose activity change, negative = inhibition, hits mostly inhibitors | AID 504467; note: % is set by controls: 0 for no effect and ±100 for the full control effect; nearly all actives have a fitted effect of over 55% in size
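Quantitative HTS, concentration-response format. 2,000 cells/well co-treated with 5-fluorouridine and compound, 16 hr in 5% CO2 at 37 °C; ONE-Glo luminescence read after 30 min.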
Numbers without * were called inactive; ? = inconclusive; / = no result given; [ ] = remark or other dose. Calls come from the whole dose curve; as a rule, active = well fitted curve in the direction sought with a large enough effect; inconclusive = small, poorly fitted or top-dose-only effect, or another doubt; inactive = no such curve, though single readings can be large; an effect the other way counts as inactive or inconclusive. Potency is the fitted concentration of half-maximal effect.

SMILES | SMN2 splice enh | ELG1 genotoxic | FLuc modulator | NPC1 promoter act | Rab9 prom act | ELG1 repair inh
CC(C)CCN1C(=O)c2ccc(C(=O)Nc3ccccc3C(=O)O)cc2C1=O | / | 3.9% | 21.3µM* | 4.3% | -0.3% | 15.9%
FC(F)(F)c1ccc2c(c1)ncc1c(-c3ccccc3)nn(-c3ccccc3)c12 | -3.5% | / | -1.0% | / | / | /
C/C(=N\NC(=O)c1ccc(Cl)cc1)c1cccc(NC(=O)c2cccnc2)c1 | ? | -1.9% | 3.01µM* | 21.5% | ? | ?
CCC(C)c1ccccc1NC(=O)COC(=O)c1ccc(N2CCCC2)c([N+](=O)[O-])c1 (configuration not stated) | -1.6% | -3.9% | -0.3% | 1.0% | -5.8% | -25.2%
O=C(Nc1ccc(-c2cn3ccccc3n2)cc1)c1ccc(Cl)cc1 | ? | 1.6% | -17.7% | ? | 27.0% | 0.0%
COc1ccc(-c2nn(-c3ccccc3)cc2C(=O)Nc2cccc(C(=O)O)c2)cc1[N+](=O)[O-] | / | 9.0% | ? | 1.6% | 12.8% | 0.0%
CCc1ccc2oc(C(=O)NCc3ccccc3)cc(=O)c2c1 | -0.2% | / | -2.4% | / | / | /
Cc1cccc(Nc2c3c(nc4ccccc24)CCC3)c1 | / | -14.9% | 3.6% | 1.1% | -1.0% | 20.6µM*
CN1CCN(c2ccc(NC(=O)c3ccc(-c4ccccc4F)o3)cc2)CC1 | / | ? | 2.69µM* | 3.16µM* | 1µM* | ?
CC1(C)CC(=O)c2cc(-c3nc(-c4ccc(Cl)cc4)cs3)c(=O)[nH]c2C1 | 4.5% | / | -0.5% | / | / | /
CCc1ccc(CNC(=O)c2cc3c(C)nc4ccccc4c3o2)cc1 | -95.9% | ? | 2.4% | -5.4% | -18.6% | 14.6µM*
COc1ccccc1N(CC(=O)Nc1ccccc1C(=O)N1CCOCC1)S(C)(=O)=O | / | 3.4% | 1.6% | 0.9% | -45.2% | 22.0%
NC(=O)c1ccc(NC(=O)C2CCCC2)cc1 | / | 4.3% | -10.1% | 6.0% | 2.6% | ?
O=C(CCC1CCCN(C(=O)c2ccc3c(c2)OCO3)C1)N1CCN(c2ccccn2)CC1 (configuration not stated) | / | -4.9% | -2.8% | -1.0% | -0.8% | ?
COc1ccc(NC(=O)c2ccccc2NC(=O)c2cccs2)cc1 | / | ? | 15.1µM* | 15.7% | 22.3% | ?
Cc1ccccc1OCC(=O)Nc1ccc(OCc2cc(=O)n3ccsc3n2)cc1 | 0.5% | / | -0.9% | / | / | /
COc1cccc(O)c1CN1CCC(Oc2ccc(C(=O)NCc3ccccn3)cc2)CC1 | / | -8.3% | 1.2% | -3.8% | 0.8% | -12.8%
Cc1cccc(OCCNc2cc(N3CCN(C)CC3)ccc2[N+](=O)[O-])c1 | -7.7% | -9.1% | -19.0% | -3.5% | -5.7% | -6.4%
CCOc1ccc(NC(=O)Nc2nc(SCC)ns2)cc1 | / | -9.7% | ? | 0.0% | -4.0% | -20.4%
CC(C)(C)C1CCC(=NNC(=O)c2cc3c(s2)CCCC3)CC1 (configuration not stated) | -9.7% | -1.4% | -2.3% | -5.0% | -1.0% | 8.5%
CCOC(=O)c1sc(NC(=O)c2ccc3nc[nH]c3c2)nc1C | / | ? | 5.36µM* | -6.9% | 1.8% | ?
COc1ccccc1Cn1c(C)nc2ccccc21 | / | -3.9% | 3.6% | -5.3% | -9.5% | ?
Cc1ccc(NC(=O)COC(=O)c2ccco2)cc1C | / | 1.3% | ? | -1.3% | -3.5% | 10.9%
CC(C)C(=O)NC(=S)Nc1ccc(S(=O)(=O)NC2CCCCC2)cc1 | / | -6.8% | -3.6% | -4.3% | -9.5% | 11.6µM*
CCn1c(O)c(C=NC2CCCC(C)C2C)sc1=S (configuration not stated) | / | ? | 15.1µM* | ? | ? | ?
SMILES | SMN2 splice enh | ELG1 genotoxic | FLuc modulator | NPC1 promoter act | Rab9 prom act | ELG1 repair inh
Cc1ccc(S(=O)(=O)Cc2ccc(C(=O)N3CCN(Cc4ccccc4)CC3)o2)cc1 | -33.0% | -22.8% | 0.1% | 7.0% | -1.3% | 18.4µM*
CC(C)N(Cc1nc(-c2ccc(Cl)cc2)no1)C(=O)CCCN1C(=O)c2ccccc2C1=O | -20.4% | -11.0% | 3.7% | -2.1% | -22.4% | 23.1µM*
Cc1noc(C)c1COC(=O)c1ccc(F)c(S(=O)(=O)N2CCOCC2)c1 | / | 0.7% | 2.7% | -0.8% | 2.8% | -3.0%
Cc1ccc(/C=N/NC(=O)c2ccncc2)cc1 | / | -4.7% | ? | -0.6% | 5.7% | 8.0%
CC(C)(O)[C@H]1Cc2cc3ccc(=O)oc3cc2O1 | / | ? | 12µM* | ? | 3.2%[1.84 µM] | ?
Cn1c(Cl)c(/C=N/OC(=O)c2ccc(Cl)cc2)c2ccccc21 | -8.7% | -1.5% | 3.38µM* | 9.5% | -1.9% | 10.1%
Cc1cc(NC(=O)COC(=O)c2ccccc2S(=O)(=O)N(C)c2ccccc2)no1 | 6.31µM* | -13.8% | 3.8% | -10.9% | 8.2% | 16.0%
Cc1c(/C=C/C(=O)c2ccccc2)cnn1C | ? | ? | 4.78µM* | ? | ? | ?
O=C(Nc1cccc(-c2ccc(N3CCOCC3)nn2)c1)c1ccc([N+](=O)[O-])cc1 | / | ? | 2.39µM* | 3.55µM* | 2.51µM* | ?
COCCn1c(-c2ccccc2)nc2ccccc21 | -5.4% | 3.2% | ? | -1.7% | -2.2% | ?
CCC(OC(=O)C1=Cc2ccccc2OC1)C(=O)NCc1ccco1 (configuration not stated) | / | -5.6% | 4.9% | -4.5% | -2.4% | -7.7%
CCC(Sc1nnnn1C)C(=O)Nc1ccc(C(C)=O)cc1 (configuration not stated) | ? | 18.4µM* | ? | 22.6% | ? | 0.0%
c1ccc(Cc2nc(-c3ccccn3)no2)cc1 | 25.1µM* | ? | 23.9µM* | ? | 2.82µM* | ?
O=C(NNC1=NS(=O)(=O)c2ccccc21)c1ccccc1Cl | / | 5.8% | 16.9µM* | 3.7% | -9.3% | ?
Cn1c(=O)c2c(nc(N3CCN(c4ccccc4)CC3)n2CCCc2ccccc2)n(C)c1=O | -28.7% | -17.3% | 0.1% | -0.2% | -9.2% | ?
CC(/C=N/NC(=O)c1cc(-c2cccnc2)nc2c1c(C)nn2-c1ccccc1)=C\c1ccccc1 | / | -9.5% | 4.9% | -1.6% | 0.6% | 5.8µM*
CSc1ccccc1C(=O)N1CCC(n2nccc2NC(=O)C(C)(C)C)CC1 | / | 11.4% | -1.6% | -0.9% | 6.7% | 7.7%
C#CCOC(=O)C(NC(=O)c1ccccc1)=C1CCCCC1 | -0.8% | -5.7% | 0.1% | -1.5% | 2.2% | -28.4%
O=C(N/N=C/c1ccc(Cl)s1)C(O)c1ccccc1 (configuration not stated) | / | 0.1% | -11.9% | -2.0% | 11.3% | 19.2%
C=CCn1c(SCC(=O)Nc2cc3oc4ccccc4c3cc2OC)nnc1-c1cnccn1 | / | -15.4% | ? | 5.0% | -16.8% | 11.6µM*
Cc1cc(Cl)ccc1OCc1cc(=O)n2c3c(sc2n1)CCCC3 | -6.0% | / | -4.0% | / | / | /
COc1ccc(OCc2cc(C(=O)N3CCCCCCC3)no2)c(Cl)c1 | / | ? | ? | 23.9% | 22.5% | ?
